esBAF inh: inhibitors of esBAF chromatin remodeling in mouse ES cells; Bmi1-luciferase knock-in reporter, 24 h; 100% = twice the neutral-well signal; reporter increase, % at 12.5 µM; hit rate 2% among 350,000; in the data active means activation above about 40%; inconclusive means no clear call, values can overlap the other calls;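 further: 0% = median of the plate's neutral control wells and 100% = double that signal; a rise in the Bmi1 reporter signal indicates esBAF inhibition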
N-glyco inh: N-linked glycosylation inhibition; D54 ERlucT glycosylation luciferase reporter, 24 h; percent of 100 nM tunicamycin response; reporter increase, % at 12.5 µM; hit rate 0.23% among 360,000; AID 588692;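 active means mean luciferase reporter signal, scaled so untreated is 0 and the glycosylation-blocking control 100, at or above a set limit in every replicate; inconclusive means mean reaches the limit but not every replicate does; inactive means mean below the limit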;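 further: luciferase carries N-glycosylation sites so blocking glycosylation raises the light; 0% = median of neutral control wells and 100% = median of 100 nM tunicamycin wells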
PvdQ acylase: blocks Pseudomonas aeruginosa PvdQ acylase activity. purified PvdQ acylase, fluorescence plate reader. inhibition, % at 10 µM. hit rate 0.063% among 340,000; in the data active means inhibition above about 30%, passing the limit was not always enough; inconclusive means no clear call, values can overlap the other calls;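 further: 0% = vehicle neutral wells and 100% = reference inhibitor wells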
Wnt act: activates Wnt/beta-catenin signaling in a reporter cell assay. AID 743398. activator, plate reader. activation, % at 9.35 µM. hit rate 1.2% among 300,000; in the data active means activation above about 30%, passing the limit was not always enough; inconclusive means no clear call, values can overlap the other calls;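 further: 0% = neutral control wells and 100% = positive control wells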
Vif imaging: HIV Vif inhibition; HEK293T cells, Vif self-association by quenched fluorescence, imaging, 24 h; inhibition, % at 7.49 µM; hit rate 0.35% among 340,000; AID 602346; in the data active means inhibition above about 50%, passing the limit was not always enough; inconclusive means no clear call, values can overlap the other calls; inactive means below about 31%
MITF TRPM1 HTS: MITF TRPM1 promoter activation in melanoma cells. activation, % at 12.5 µM. hit rate 0.75% among 300,000. SK-MEL-5 TRPM1-promoter luciferase, 24 h; % of positive control, neutral wells = 0;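 active means mean activation of at least 80% with every replicate also reaching 80%; inconclusive means mean reaches 80% but some replicate falls short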;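 further: 0% = neutral control wells and 100% = parthenolide positive control wells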
* marks the source's active call; other numbers are inactive results; ? = inconclusive; / = not tested or not shown. Shown are actives, neighbours in structure and some others; about 2.9% of the full set was active somewhere.

SMILES	esBAF inh	N-glyco inh	PvdQ acylase	Wnt act	Vif imaging	MITF TRPM1 HTS
Cc1cc(/C=C(/C#N)C(=O)Nc2ccccc2)c(C)n1-c1cccnc1	44*	-7	6	/	31	52
Cc1ccccc1NC(=O)c1onc2c1CCCC2	27	-2	-5	0	-10	75
Cc1noc(C)c1NC(=O)N(C)C[C@@H]1Oc2c(NC(=O)c3nc4ccccc4s3)cccc2C(=O)N([C@@H](C)CO)C[C@@H]1C	-1	/	/	/	/	/
Cc1ccc(NC(=O)/C=C/c2ccc([N+](=O)[O-])s2)cc1	/	6	-10	35*	-2	-80
Cc1cc(C)c2cccc(N)c2n1	-5	9	-4	-2	-2	5
COc1cc(C(=O)Nc2ccc3c(c2)ncn3C(C)(C)C)cc(OC)c1OC	3	6	-1	23	-2	/
COc1ccc(CNC(=O)c2csc3c2CCCC3)cc1	5	-1	2	-2	7	5
O=c1cc(-c2ccc(O)cc2)oc2ccccc12	58*	6	17	3	2	/
O=c1[nH]c(-c2ccccc2)cnc1-c1ccccc1	/	-17	/	37*	10	/
O=C(C[C@@H]1CC[C@@H](NC(=O)c2ccccc2)[C@H](CO)O1)NCc1ccc(Oc2ccccc2)cc1	9	/	/	/	/	/
CC(C)CC(=O)Nc1ccc2c(c1)oc1ccccc12	62*	-1	0	/	-15	91*
Cc1ccc(N/N=C2/CCCNC2=O)cc1	0	-1	3	1	-4	/
CCN1[C@@H]2c3ccc(-c4ccc(F)cc4)c(=O)n3C[C@@H]2[C@@H](CO)[C@@H]1C(=O)OC	17	/	/	/	/	/
CCOC(=O)c1ccc2[nH]c3c(c2c1)CCCC3	66*	1	-5	20	19	63
C[C@H]1CCCCO[C@H](CN(C)C(=O)C2CCCCC2)[C@@H](C)CN([C@@H](C)CO)C(=O)c2cc(NS(=O)(=O)c3ccc(F)cc3)ccc2O1	2	/	/	/	/	/
Cc1noc(C)c1NC(=O)N[C@H]1CC[C@@H](CCNC(=O)C2CC2)O[C@H]1CO	4	/	/	/	/	/
O=C(Nc1cccc([N+](=O)[O-])c1)Nc1ccc2c(c1)OCCO2	/	-8	-9	10	-3	90*
CCC(=O)N(C)C[C@H]1Oc2cc(C3=CCCC3)ccc2S(=O)(=O)N([C@@H](C)CO)C[C@@H]1C	-5	/	/	/	/	/
CCCC(=O)Nc1ccc(NC(=O)c2cc3ccccc3o2)c(OC)c1	53*	3	2	2	3	64
N#Cc1nc(COc2cccc(Cl)c2)oc1NCc1ccco1	51*	1	-13	12	11	47
O=C(Nc1ccccc1OC(=O)c1ccc(Cl)cc1)c1ccc(Cl)cc1	65*	6	-15	?	/	16
COC(=O)c1ccc(Sc2nnnn2-c2ccccc2)c([N+](=O)[O-])c1	46*	0	4	-16	-2	-52
Cc1noc(C)c1S(=O)(=O)Nc1ccc2c(c1)CC(=O)N([C@@H](C)CO)C[C@H](C)[C@H](CN(C)S(C)(=O)=O)O2	0	/	/	/	/	/
C[C@H]1CCCCO[C@H](CN(C)Cc2ccc(C(=O)O)cc2)[C@@H](C)CN([C@@H](C)CO)C(=O)c2cc(NC(=O)Nc3ccccc3)ccc2O1	-3	/	/	/	/	/
CCCC(=O)Nc1ccc2c(c1)C(=O)N(C)C[C@H](OC)[C@@H](C)CN(Cc1ccc(-c3ccccn3)cc1)[C@@H](C)CO2	112*	/	/	/	/	/
SMILES	esBAF inh	N-glyco inh	PvdQ acylase	Wnt act	Vif imaging	MITF TRPM1 HTS
COc1ccc(NC(=O)N(C)C[C@@H]2Oc3ncc(C#CCN(C)C)cc3C(=O)N([C@H](C)CO)C[C@H]2C)cc1	-6	/	/	/	/	/
O=C(CSc1nc2ccccc2s1)N1CCCCC1	82*	-5	-15	19	1	74
CC(C)Nc1oc(-c2cccc3ccccc23)nc1C#N	38	-2	-23	/	0	86*
O=C(C[C@@H]1CC[C@H]2[C@@H](COC[C@@H](O)CN2C(=O)c2ccc(F)cc2)O1)Nc1ccc(-c2ccccc2)cc1	5	/	/	/	/	/
COc1ccc2cc(C)c3nnc(SCC(=O)Nc4nc(-c5ccc(F)cc5)cs4)n3c2c1	/	38*	-15	/	-2	-39
CCOC(=O)c1[nH]c(C)c(C(=O)c2ccc(C)cc2)c1C	30	?	-14	/	/	7
COc1cccc(OCc2cc(C(=O)N3CCN(c4ccccc4O)CC3)no2)c1	49*	-2	2	26	-8	97*
Cc1ccc(/C=C/C(=O)NCc2cccs2)c(C)c1	/	-1	-12	29	9	41
O=C(CNC(=O)c1cccs1)c1ccc(Br)cc1	26	-7	-7	27	12	123*
Cn1c(=O)cc(OCCCC(=O)NC2CCCC2)c2ccccc21	-1	45*	8	20	18	/
CCCNC(=O)[C@H]1[C@H](CO)[C@H]2Cn3c(cccc3=O)[C@@H]1N2C(=O)C1CCC1	1	/	/	/	/	/
C[C@H]1CN([C@@H](C)CO)C(=O)c2cc(NC(=O)NC3CCCCC3)ccc2O[C@@H]1CN(C)S(=O)(=O)c1ccccc1	-2	/	/	/	/	/
C[C@H]1CN([C@@H](C)CO)C(=O)Cc2cc(NC(=O)CCN3CCOCC3)ccc2O[C@@H]1CN(C)CC1CC1	0	/	/	/	/	/
CC1CCc2c(sc(NC(=O)COC(=O)C3CCCO3)c2C#N)C1 (stereo not given)	/	1	-24	2	7	20
CN(C)c1ccc(/C=N/OC(=O)Nc2ccccc2)cc1	2	-13	-18	52*	0	34
COCCNC(=O)C[C@H]1CC[C@@H]2[C@H](COC[C@@H](O)CN2Cc2ccc(Cl)c(Cl)c2)O1	4	/	/	/	/	/
O=[N+]([O-])c1ccc(NN=Cc2ccco2)nc1	91*	7	14	2	-3	70
CC(=O)C1=C(C)OC(N)=C(C#N)C1c1cccc([N+](=O)[O-])c1 (stereo not given)	/	1	5	5	2	-6
C[C@@H]1CN([C@@H](C)CO)C(=O)c2cc(C3=CCCCC3)cnc2O[C@@H]1CN(C)C(=O)Nc1ccc(F)cc1	10	/	/	/	/	/
COc1ccc(CN(C)C[C@@H]2OCCCC[C@H](C)Oc3ccc(NS(=O)(=O)c4ccccc4)cc3C(=O)N([C@@H](C)CO)C[C@@H]2C)cc1	2	/	/	/	/	/
O=C(CSc1ccc(-c2cccs2)nn1)N1CCCCC1	33	-1	-3	/	-8	12
O=C(/C=C/c1ccccc1)c1ccccc1	23	18	6	14	-4	22
Nn1c(COc2cccc(Cl)c2)nc2ccccc2c1=O	44*	2	-4	/	5	52
COCCNc1oc(-c2ccccc2Cl)nc1C#N	55*	-1	-17	-4	-3	31
O=C1C(C=NCCCn2ccnc2)=C(O)c2ccccc21	53*	-1	2	-3	-6	-5
